Bioassay records as filed in PubChem.
Compounds with a hit are over-represented: about 7.9% of the library has one in this group of screens.
LASV entry inh: blocks Lassa virus binding to or entry into cells. Lassa virus pseudotype entry inhibition, cell reporter. Potency, µM (top dose mostly 37.9 µM), without a hit: top-dose activity change, negative = inhibition, most hits filed as inhibitors. 1.2% of 300,000 active. AID 540256; calls by dose curve; tested in HEK293 cells; further: potency means the concentration at half of the fitted maximal effect; nearly all actives have a fitted effect of over 50% in size
FMDV inh: blocks foot and mouth disease virus. FMDV antiviral cell-based qHTS. Potency, µM (top dose mostly 57.9 µM), for inactives: at the top dose activity change, negative = inhibition, actives largely listed as inhibitors. 1.2% of 410,000 active; calls by dose curve; tested in HEK293T cells; further: read-out not given here; potency means the concentration at half of the fitted maximal effect; nearly all actives have a fitted effect of over 45% in size
MARV entry inh: blocks Marburg virus binding to or entry into cells. Marburg virus pseudotyped entry inhibition, cell reporter. Potency, µM (doses to about 37.8 µM), inactives show top-dose activity change, negative = inhibition, hits mostly inhibitors. 1.8% of 300,000 active. AID 540276; calls by dose curve; tested in HEK293 cells; further: potency means the concentration at half of the fitted maximal effect
HCMV inh: human cytomegalovirus inhibition; 4.5% of 410,000 active; HFF cells, HCMV-luciferase reporter, 72 h; active compounds read low; AID 1259415; activity change, negative = inhibition, % at 57.5 µM; in the data active means activity change below about -60%; inconclusive means no clear call, values can overlap the other calls; inactive means above about -39%
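Two-dose cell screen: HFF monolayers treated with compounds and infected with luciferase-expressing HCMV at 1 PFU/cell, 72 h at 37C, then lysed for luciferase measurement.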
HCV inh: blocks hepatitis C virus | Huh7.5.1 HCVcc-Cre infection, luciferase reporter, 44 h | Potency, µM (highest dose often 41.8 µM), for the others: top-dose activity change, negative = inhibition, actives largely listed as inhibitors | 3.4% of 340,000 active | AID 651820; active means well fitted inhibition curve with a large enough effect; inconclusive means small, poorly fitted or top-dose-only effect, or another doubt; inactive means no such curve, though single readings can be large or run the other way; further: potency means the concentration at half of the fitted maximal effect
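HCVcc-Cre virus at an moi near 0.5 was added right after compound to cells cultured 4 h from seeding (1,000 cells/well). Luciferase activity was determined 44 h later, 15 min after substrate addition at RT.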
The depositor's hits bear a star; ? = inconclusive; · = not tested or not shown; ! = a repeat was not active; [ ] = another dose, or the depositor's remark. On the % scale 0 is the no-effect control and ±100 the full control effect.

SMILES | LASV entry inh | FMDV inh | MARV entry inh | HCMV inh | HCV inh
O=C(NCc1ccco1)c1cccc(S(=O)(=O)N2CCN(Cc3ccccc3)CC2)c1 | -21% | -14% | -3%[46.1 µM] | -16 | -9%
COc1cc(OC)c(OC)cc1/C=C1/Cc2ccccc2C1=O | · | -2% | · | -10 | ?
OC1CCC(Br)CC1C1NC2=C(CCCC2)S1 (stereo not given) | · | · | 11% | · | ·
C=CC1CN2CCC1CC2[C@@H](OC(=O)c1ccc(OC)cc1)c1ccnc2ccccc12 (stereo not given in full) | ? | ? | 11µM* | -20 | 20%
S=C(Nc1ccc2nsnc2c1)NC1CCCCC1 | -1% | 58% | ? | -62* | -3%
O=C(C1CCCN(S(=O)(=O)c2cccc3nonc23)C1)N1CCN(c2cccc(C(F)(F)F)c2)CC1 (stereo not given) | -31%[46.1 µM] | ? | 13%[46.1 µM] | -15 | ·
CN(C)c1ccc(C(C(=O)NCc2ccccc2)N(Cc2ccco2)C(=O)c2snc(C(N)=O)c2N)cc1 (stereo not given) | ? | -10% | ? | -76* | 13µM*
Nc1c(C(=O)NCCN2CCOCC2)c2nc3ccccc3nc2n1-c1cccc(F)c1 | -5% | -20% | 2% | ? | ?
CC(C)c1ccc(NC(=O)c2ccc(NS(C)(=O)=O)cc2)cc1 | -9% | -6% | ? | -5 | 6.3µM*
C=C[C@H]1CN2CC[C@H]1C[C@H]2[C@H](OC(=O)OCC)c1ccnc2ccc(OC)cc12 | · | -15% | · | · | ·
CCN(CC)c1ccc(/C=N/NC(=O)c2cc3ccccc3[nH]2)cc1 | · | 22% | · | -30 | ?
CCOC(=O)c1ccc(NC(=O)c2nsc3ccccc23)cc1 | ? | -12% | ? | -78* | ·
c1ccc2c(c1)c1ccccc1n1c(-c3ccc4c(c3)OCO4)nnc21 | 2% | 25µM* | 4% | 14 | ?
CCOc1cnc(-c2ccc(Cl)cc2)o1 | 18% | 40% | ? | -10 | 4%
Cc1cc(O)c(C)c(O)c1/C=N/NC(=O)c1cccnc1 | ? | 36% | 10µM* | -97* | 13µM*
CCOc1ccc(CCn2c3c(c(=O)[nH]c2=O)C(NC(=O)c2cccc(F)c2)(C(F)(F)F)C(=O)N3)cc1OCC (stereo not given) | 25%[46.1 µM] | -11% | -1%[46.1 µM] | 2 | ·
COCC=CC1=CC2=CC(=O)C(C)(OC(=O)c3cnc4ccccc4n3)C(=O)C2=CN1Cc1ccccc1 (stereo not given) | · | · | 19%[14.2 µM] | · | ·
CC(C)[C@H](NC(=O)OC(C)(C)C)c1nnc(S(=O)(=O)Cc2c(F)cccc2Cl)o1 | -5% | 35µM* | -3% | -76* | ?
CC(=O)Nc1ccc(S(=O)(=O)Nc2ccc3c(c2)CCC3)cc1 | -27%[46.1 µM] | 1% | ? | -60* | ?
Cc1ccc(C(C)C)c(OCC(=O)Nc2cccc(S(=O)(=O)NC3=NCCCCC3)c2)c1 | ? | -27% | ? | -4 | ?
Cc1nn(Cc2ccccc2)c(Cl)c1/C=N/NC(=O)c1cccnc1 | -2% | 11% | -2% | ? | -8%
O=C1C=C(N2CCCCC2)C2(CCCCC2)O1 | · | 7% | · | 75 | -3%
Clc1ccc(-n2ncc3c(N4CCCCCC4)ncnc32)cc1 | · | ? | · | -79* | -5%
COc1cc(OC)c(OC)cc1/C=C1\CC(C)C/C(=C\c2cc(OC)c(OC)cc2OC)C1=O (stereo not given) | · | 13µM* | · | -99* | ?
Nc1ccc(C(=O)N2CCN(S(=O)(=O)c3ccc4c(c3)OCCO4)CC2)cc1[N+](=O)[O-] | ? | ? | -6% | -33 | ?
SMILES | LASV entry inh | FMDV inh | MARV entry inh | HCMV inh | HCV inh
COC(=O)c1[nH]c2ccc(C)cc2c1NC(=O)CCN1CCN(C2CCCCC2)CC1 | · | · | -1% | · | ?
COc1ccc(NC(=O)CC2C(=O)N(c3ccccc3)C(=O)N2CCc2cccs2)cc1 (stereo not given) | ? | 13% | -9% | -26 | 13%
OC(c1ccccc1)(c1ccccc1)C1CN2CCC1CC2 (stereo not given) | -15% | -14% | ? | -15 | ?
C[C@H]1CCC/C=C/[C@@H]2C[C@H](O)C[C@H]2[C@H](O)/C=C/C(=O)O1 | · | -25% | · | -98* | 0.56µM*
O=C(CSc1cn(CCNC(=O)c2cccs2)c2ccccc12)NCc1ccccc1 | · | -20% | -3% | -33 | 11µM*
Cc1ccc(CNC(=O)CCc2c(C)nc3c(-c4ccc(F)cc4)c(C)nn3c2C)cc1 | -6%[46.1 µM] | 3% | 3%[46.1 µM] | 2 | ·
N#Cc1c(N)n(CCNC(=O)c2ccccc2)c2nc3ccccc3nc12 | -5% | -21% | -1% | -66* | 0%
CCOC(=O)c1ccc(NC(=O)CC2C(=O)N(c3ccc(F)cc3)C(=O)N2CCC(C)C)cc1 (stereo not given) | ? | ? | 26µM* | 13 | 3%
CC(NC(=O)c1cccc(S(=O)(=O)N2CCN(Cc3ccccc3)CC2)c1)c1ccc(Cl)cc1 (stereo not given) | 0.89µM* | -29% | ? | -14 | ?
O=C(Nc1ccccn1)c1ccc(Br)c(S(=O)(=O)N2CCCCC2)c1 | 4% | ? | 8% | 3 | 19%
CS(=O)(=O)N(C(=O)NC(=O)NC12CC3CC(CC(C3)C1)C2)C1CCCCC1 | 9% | -8% | 7%[46.1 µM] | -64* | 6%
COCCCn1c(N)c(C(=O)NCCC(C)C)c2nc3ccccc3nc21 | -10% | -13% | ? | -27 | 8.9µM*
CC1CCN(c2nc3c(c(=O)[nH]c(=O)n3C)n2Cc2ccccc2)CC1 | · | 0% | · | -38 | 14%
COCc1c(C(=O)N2CCN(C(C)C)CC2)cnn1-c1nccc(-c2cc(C)sc2C)n1 | · | -10% | · | · | ·
Cc1ccc(N(CC(=O)NC2CCCCC2)C(=O)CCC(=O)Nc2nccs2)cc1 | 11% | 8% | -1%[46.1 µM] | 48 | 5%
Cc1c(CN(C)C(=O)c2sc3cc(Cl)ccc3c2Cl)cnn1C | -22% | 0% | ? | -84* | 22µM*
Cc1cc(NC(=O)c2cc(-c3cccc(Cl)c3)on2)nn1Cc1ccc(Cl)cc1 | 10%[46.1 µM] | ? | -20%[46.1 µM] | -80* | ·
CCOC(=O)c1cccc(NS(=O)(=O)c2ccc(NC(C)=O)cc2)c1 | -20% | -23% | -3% | -88* | 2%
COc1ccc(C2=NOC(C(=O)NCc3ccc(F)cc3)C2)cc1OC (stereo not given) | 0.82µM* | -19% | ? | ? | ?
CC[C@@H](C)[C@H](NC(=O)OC(C)(C)C)c1nnc(S(=O)(=O)Cc2cc(C)ccc2C)o1 | 10µM* | -28% | ? | 1 | -14%
CCC(=O)NC(c1ccc(C)cc1)c1ccc2cccnc2c1O (stereo not given) | 11µM* | 3% | 3.2µM* | -98* | ?
O=C(CSc1nc2c(sc3ccccc32)c(=O)n1CCCN1CCOCC1)NC1CCCC1 | -3% | 27% | 8.2µM* | -20 | 11%
